How the values were obtained:
[1] = biological target: T1, Inhibitor of nuclear factor kappa-B kinase subunit epsilon (Homo sapiens) (UniProt Q14164); conditions: at 1 µM;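 note: reported values are averaged percent inhibition figures against human IKKε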
T1 sequence (whole entry): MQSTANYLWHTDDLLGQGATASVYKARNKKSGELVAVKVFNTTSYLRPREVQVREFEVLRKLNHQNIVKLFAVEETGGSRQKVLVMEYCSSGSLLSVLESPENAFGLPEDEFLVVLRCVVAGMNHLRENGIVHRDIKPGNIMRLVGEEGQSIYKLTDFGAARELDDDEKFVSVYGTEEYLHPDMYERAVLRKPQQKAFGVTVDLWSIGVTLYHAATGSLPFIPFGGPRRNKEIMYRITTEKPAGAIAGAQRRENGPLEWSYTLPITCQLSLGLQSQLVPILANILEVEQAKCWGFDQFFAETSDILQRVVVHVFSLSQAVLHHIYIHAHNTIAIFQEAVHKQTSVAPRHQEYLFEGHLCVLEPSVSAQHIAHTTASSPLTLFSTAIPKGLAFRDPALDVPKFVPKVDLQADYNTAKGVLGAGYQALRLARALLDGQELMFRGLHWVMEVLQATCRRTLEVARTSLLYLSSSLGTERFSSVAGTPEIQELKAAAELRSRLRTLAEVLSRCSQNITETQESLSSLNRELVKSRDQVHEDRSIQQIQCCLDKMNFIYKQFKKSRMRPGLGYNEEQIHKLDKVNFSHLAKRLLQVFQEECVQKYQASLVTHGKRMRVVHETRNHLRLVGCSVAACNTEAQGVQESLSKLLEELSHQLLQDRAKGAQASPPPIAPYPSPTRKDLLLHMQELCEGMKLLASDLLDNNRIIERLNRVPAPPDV

[2] = biological target: T2, Serine/threonine-protein kinase Nek1 (Homo sapiens) (UniProt Q96PY6); conditions: at 0.1 µM
T2 sequence (whole entry): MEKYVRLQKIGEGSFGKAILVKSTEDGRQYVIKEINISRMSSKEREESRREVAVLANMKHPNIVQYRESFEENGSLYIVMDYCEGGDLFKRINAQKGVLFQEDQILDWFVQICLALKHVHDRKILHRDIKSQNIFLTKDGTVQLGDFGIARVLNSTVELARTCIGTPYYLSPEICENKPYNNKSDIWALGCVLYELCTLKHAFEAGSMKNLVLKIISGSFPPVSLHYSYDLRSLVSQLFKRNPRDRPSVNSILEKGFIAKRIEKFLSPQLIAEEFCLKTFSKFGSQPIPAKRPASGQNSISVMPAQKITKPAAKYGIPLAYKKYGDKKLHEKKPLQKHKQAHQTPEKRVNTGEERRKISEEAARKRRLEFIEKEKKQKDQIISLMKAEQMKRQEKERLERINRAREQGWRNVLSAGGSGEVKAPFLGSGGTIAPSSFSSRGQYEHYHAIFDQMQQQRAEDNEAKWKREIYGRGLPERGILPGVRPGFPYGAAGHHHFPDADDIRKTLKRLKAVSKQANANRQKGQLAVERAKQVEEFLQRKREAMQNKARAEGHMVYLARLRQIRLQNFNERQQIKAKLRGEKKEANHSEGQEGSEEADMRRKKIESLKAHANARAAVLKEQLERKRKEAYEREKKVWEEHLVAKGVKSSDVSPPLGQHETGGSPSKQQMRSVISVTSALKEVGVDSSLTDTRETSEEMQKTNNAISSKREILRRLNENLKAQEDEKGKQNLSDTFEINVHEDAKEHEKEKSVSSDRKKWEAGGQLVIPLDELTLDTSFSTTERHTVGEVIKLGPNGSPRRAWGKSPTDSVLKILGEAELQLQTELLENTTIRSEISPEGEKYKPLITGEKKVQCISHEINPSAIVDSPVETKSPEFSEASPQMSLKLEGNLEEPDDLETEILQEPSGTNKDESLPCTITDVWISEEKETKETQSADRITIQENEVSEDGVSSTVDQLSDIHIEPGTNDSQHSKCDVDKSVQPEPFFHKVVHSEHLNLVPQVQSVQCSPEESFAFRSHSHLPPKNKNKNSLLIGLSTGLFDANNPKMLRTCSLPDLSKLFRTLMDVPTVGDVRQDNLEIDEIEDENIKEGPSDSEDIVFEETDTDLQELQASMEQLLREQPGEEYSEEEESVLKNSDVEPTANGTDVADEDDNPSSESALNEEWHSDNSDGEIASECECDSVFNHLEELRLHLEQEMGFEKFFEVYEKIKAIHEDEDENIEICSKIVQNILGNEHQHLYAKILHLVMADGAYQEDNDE

[3] = biological target: T2, Serine/threonine-protein kinase Nek1 (Homo sapiens); conditions: at 1 µM
[4] = biological target: T3, Serine/threonine-protein kinase Nek2 (Homo sapiens) (UniProt P51955); conditions: at 0.1 µM
T3 sequence (whole entry): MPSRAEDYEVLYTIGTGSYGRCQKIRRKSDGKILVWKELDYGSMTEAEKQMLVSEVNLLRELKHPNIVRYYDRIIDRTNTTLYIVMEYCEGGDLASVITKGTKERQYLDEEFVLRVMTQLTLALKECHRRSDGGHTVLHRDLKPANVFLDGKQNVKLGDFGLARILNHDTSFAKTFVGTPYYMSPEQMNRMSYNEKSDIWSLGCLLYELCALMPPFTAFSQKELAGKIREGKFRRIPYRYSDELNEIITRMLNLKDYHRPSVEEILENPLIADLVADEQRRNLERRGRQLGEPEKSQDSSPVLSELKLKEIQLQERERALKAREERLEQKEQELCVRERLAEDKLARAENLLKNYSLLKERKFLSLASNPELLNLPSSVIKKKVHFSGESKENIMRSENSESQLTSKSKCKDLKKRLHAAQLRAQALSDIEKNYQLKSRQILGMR

[5] = biological target: T3, Serine/threonine-protein kinase Nek2 (Homo sapiens); conditions: at 1 µM
[6] = biological target: Serine/threonine-protein kinase Nek6 (Homo sapiens) (UniProt Q9HC98); conditions: at 0.1 µM
Serine/threonine-protein kinase Nek6 (Homo sapiens), sequence (Q9HC98 whole entry): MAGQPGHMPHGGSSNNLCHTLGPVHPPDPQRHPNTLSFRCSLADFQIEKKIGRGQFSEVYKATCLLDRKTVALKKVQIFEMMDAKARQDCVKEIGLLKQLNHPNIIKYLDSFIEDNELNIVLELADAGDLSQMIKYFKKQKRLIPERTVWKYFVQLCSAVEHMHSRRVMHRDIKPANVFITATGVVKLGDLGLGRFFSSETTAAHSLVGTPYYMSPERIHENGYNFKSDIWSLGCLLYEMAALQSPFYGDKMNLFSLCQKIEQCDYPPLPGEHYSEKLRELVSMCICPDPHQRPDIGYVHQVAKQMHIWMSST

[7] = biological target: Serine/threonine-protein kinase Nek6 (Homo sapiens) (UniProt Q9HC98); conditions: at 1 µM
[8] = biological target: Serine/threonine-protein kinase Nek7 (Homo sapiens) (UniProt Q8TDX7); conditions: at 0.1 µM
Serine/threonine-protein kinase Nek7 (Homo sapiens), sequence (Q8TDX7 whole entry, looked up): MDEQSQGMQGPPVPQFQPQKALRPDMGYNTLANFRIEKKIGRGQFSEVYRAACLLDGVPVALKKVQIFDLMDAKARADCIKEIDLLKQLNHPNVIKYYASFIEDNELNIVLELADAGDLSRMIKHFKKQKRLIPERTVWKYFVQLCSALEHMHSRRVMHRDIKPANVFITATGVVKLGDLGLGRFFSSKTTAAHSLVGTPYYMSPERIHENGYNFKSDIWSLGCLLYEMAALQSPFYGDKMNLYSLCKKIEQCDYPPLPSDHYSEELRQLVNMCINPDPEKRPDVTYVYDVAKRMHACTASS

[9] = biological target: Serine/threonine-protein kinase Nek7 (Homo sapiens) (UniProt Q8TDX7); conditions: at 1 µM
[10] = biological target: T4, Serine/threonine-protein kinase Nek9 (Homo sapiens) (UniProt Q8TD19); conditions: at 0.1 µM
T4 sequence (whole entry): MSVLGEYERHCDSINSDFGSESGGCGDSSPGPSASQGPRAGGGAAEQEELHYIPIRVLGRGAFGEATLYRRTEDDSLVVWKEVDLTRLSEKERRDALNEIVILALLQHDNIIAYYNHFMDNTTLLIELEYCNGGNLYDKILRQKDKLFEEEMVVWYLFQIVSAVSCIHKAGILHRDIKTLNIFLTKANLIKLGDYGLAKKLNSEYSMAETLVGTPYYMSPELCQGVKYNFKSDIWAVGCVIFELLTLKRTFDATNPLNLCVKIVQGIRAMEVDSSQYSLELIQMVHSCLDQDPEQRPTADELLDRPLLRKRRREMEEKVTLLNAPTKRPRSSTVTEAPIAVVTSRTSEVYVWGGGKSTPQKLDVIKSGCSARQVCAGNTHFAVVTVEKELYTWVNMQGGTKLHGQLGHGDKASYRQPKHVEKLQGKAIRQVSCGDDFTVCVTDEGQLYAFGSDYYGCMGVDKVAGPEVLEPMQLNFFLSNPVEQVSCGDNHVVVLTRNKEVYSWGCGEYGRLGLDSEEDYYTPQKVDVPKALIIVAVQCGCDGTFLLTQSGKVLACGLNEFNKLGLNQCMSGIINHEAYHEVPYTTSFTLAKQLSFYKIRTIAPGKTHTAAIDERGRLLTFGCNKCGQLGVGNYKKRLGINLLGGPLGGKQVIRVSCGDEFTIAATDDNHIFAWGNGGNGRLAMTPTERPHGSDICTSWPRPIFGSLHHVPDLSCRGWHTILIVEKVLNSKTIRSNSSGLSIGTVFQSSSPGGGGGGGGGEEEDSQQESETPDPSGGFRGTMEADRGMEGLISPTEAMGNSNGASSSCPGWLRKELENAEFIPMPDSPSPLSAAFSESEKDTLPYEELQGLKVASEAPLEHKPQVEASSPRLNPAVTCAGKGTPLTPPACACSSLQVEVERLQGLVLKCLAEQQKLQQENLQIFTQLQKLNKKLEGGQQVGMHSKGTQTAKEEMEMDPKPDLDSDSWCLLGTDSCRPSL

[11] = biological target: T4, Serine/threonine-protein kinase Nek9 (Homo sapiens); conditions: at 1 µM
[12] = biological target: Serine/threonine-protein kinase PLK1 (Homo sapiens) (UniProt P53350); conditions: at 0.1 µM
Serine/threonine-protein kinase PLK1 (Homo sapiens), sequence (P53350 whole entry): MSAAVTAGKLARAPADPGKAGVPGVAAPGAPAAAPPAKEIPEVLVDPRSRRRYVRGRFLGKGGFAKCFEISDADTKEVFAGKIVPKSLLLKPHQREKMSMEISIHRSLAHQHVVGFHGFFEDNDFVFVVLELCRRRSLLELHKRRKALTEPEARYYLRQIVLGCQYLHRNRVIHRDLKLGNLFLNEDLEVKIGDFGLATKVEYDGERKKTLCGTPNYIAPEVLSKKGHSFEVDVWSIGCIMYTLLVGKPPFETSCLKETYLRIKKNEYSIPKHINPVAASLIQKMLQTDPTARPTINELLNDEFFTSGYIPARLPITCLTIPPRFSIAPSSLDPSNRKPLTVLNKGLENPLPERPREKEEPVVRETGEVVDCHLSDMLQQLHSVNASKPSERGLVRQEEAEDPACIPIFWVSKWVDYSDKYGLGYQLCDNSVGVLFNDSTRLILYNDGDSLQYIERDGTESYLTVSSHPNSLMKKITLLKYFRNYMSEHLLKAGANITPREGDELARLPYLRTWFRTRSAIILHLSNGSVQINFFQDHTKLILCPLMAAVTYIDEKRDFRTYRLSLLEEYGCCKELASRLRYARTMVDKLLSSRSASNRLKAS

[13] = biological target: Serine/threonine-protein kinase PLK1 (Homo sapiens) (UniProt P53350); conditions: at 1 µM
[14] = biological target: T5, Dual specificity protein kinase TTK (Homo sapiens) (UniProt P33981); conditions: at 0.1 µM
T5 sequence (whole entry): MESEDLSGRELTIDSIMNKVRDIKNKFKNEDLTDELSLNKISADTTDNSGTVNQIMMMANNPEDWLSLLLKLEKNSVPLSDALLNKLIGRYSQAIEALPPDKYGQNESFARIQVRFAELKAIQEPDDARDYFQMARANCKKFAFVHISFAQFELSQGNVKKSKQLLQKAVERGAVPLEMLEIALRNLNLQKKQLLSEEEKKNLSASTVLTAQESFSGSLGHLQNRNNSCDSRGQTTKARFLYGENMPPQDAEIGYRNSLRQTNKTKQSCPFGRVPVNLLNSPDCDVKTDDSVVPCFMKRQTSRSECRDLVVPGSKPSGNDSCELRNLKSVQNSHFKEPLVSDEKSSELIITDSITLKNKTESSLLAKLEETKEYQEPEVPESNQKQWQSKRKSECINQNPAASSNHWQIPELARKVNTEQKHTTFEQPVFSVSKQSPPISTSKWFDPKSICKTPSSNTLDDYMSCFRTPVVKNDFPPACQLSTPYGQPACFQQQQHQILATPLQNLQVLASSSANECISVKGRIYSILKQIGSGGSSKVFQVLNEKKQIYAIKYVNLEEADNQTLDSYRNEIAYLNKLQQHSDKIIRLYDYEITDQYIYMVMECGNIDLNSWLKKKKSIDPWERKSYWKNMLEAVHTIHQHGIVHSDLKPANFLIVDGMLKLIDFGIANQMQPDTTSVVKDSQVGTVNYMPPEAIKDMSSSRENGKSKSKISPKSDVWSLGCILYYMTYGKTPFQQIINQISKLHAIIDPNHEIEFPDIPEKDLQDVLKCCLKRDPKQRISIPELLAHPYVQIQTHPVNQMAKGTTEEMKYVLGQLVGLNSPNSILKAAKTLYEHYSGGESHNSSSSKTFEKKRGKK

[15] = test system: T6, Receptor-type tyrosine-protein kinase FLT3 (Homo sapiens), P36888 [D835Y]; conditions: at 1 µM
T6 sequence (whole entry): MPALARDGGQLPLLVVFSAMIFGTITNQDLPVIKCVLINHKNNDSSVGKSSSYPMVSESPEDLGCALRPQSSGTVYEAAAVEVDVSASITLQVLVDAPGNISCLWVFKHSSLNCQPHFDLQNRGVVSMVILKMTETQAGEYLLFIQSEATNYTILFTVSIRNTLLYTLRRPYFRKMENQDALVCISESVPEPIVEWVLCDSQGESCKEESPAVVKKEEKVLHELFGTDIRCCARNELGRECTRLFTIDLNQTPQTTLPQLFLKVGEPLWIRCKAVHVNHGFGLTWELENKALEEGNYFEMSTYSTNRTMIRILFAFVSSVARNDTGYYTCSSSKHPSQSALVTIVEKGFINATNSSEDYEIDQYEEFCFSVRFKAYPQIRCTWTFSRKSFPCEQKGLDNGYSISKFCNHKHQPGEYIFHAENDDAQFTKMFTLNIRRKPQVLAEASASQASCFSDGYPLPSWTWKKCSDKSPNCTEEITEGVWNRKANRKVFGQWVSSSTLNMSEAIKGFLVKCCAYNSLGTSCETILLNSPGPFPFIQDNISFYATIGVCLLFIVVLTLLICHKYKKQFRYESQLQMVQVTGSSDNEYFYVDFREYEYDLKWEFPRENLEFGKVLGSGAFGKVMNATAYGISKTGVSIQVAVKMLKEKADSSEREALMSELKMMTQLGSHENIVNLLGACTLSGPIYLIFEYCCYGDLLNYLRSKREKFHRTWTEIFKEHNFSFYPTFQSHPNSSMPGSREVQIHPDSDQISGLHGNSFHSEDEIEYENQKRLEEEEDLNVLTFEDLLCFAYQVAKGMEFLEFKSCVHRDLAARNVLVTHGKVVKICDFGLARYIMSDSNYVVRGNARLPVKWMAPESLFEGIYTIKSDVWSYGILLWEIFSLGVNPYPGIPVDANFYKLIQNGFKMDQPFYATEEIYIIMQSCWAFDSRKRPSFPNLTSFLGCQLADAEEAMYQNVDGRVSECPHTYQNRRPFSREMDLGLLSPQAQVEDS

[16] = biological target: Vascular endothelial growth factor receptor 3 (Homo sapiens) (UniProt P35916); conditions: at 0.1 µM
Vascular endothelial growth factor receptor 3 (Homo sapiens), sequence (P35916 whole entry): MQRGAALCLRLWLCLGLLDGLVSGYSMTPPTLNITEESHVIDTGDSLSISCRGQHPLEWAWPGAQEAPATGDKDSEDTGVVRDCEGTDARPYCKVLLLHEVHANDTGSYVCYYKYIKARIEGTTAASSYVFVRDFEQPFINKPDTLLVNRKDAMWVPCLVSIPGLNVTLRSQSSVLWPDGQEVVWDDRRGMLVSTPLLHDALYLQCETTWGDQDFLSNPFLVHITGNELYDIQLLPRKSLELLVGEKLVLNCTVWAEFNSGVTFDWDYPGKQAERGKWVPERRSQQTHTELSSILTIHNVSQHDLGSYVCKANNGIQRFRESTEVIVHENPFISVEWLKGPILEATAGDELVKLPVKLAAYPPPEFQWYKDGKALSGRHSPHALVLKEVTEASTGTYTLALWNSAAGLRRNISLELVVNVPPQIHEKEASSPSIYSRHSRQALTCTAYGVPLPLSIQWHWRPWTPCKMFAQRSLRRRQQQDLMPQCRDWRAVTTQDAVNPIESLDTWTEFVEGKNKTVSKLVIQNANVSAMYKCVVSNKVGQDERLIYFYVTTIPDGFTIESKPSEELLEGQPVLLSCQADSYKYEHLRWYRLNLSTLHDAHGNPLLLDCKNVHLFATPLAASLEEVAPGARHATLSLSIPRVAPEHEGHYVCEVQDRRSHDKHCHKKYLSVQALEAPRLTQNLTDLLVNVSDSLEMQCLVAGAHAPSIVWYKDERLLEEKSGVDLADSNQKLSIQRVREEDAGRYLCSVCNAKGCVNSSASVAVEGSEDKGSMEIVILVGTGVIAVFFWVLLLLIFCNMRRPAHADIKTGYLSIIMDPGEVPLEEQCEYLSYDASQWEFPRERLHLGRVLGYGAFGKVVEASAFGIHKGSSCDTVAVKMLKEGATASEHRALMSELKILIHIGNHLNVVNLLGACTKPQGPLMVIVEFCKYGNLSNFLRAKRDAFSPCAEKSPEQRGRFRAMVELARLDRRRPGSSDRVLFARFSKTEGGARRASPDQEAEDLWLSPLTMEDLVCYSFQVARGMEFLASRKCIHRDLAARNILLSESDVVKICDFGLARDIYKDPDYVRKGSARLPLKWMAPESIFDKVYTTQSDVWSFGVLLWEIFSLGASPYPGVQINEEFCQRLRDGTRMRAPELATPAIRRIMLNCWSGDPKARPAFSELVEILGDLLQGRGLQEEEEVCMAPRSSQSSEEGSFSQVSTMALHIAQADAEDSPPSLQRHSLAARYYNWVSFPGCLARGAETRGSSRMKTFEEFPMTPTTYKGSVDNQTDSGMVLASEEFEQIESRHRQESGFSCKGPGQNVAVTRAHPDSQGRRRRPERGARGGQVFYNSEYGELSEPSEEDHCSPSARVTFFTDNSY

[17] = biological target: Vascular endothelial growth factor receptor 3 (Homo sapiens) (UniProt P35916); conditions: at 1 µM
[18] = biological target: Macrophage colony-stimulating factor 1 receptor (Homo sapiens) (UniProt P07333); conditions: at 0.1 µM
Macrophage colony-stimulating factor 1 receptor (Homo sapiens), sequence (P07333 whole entry): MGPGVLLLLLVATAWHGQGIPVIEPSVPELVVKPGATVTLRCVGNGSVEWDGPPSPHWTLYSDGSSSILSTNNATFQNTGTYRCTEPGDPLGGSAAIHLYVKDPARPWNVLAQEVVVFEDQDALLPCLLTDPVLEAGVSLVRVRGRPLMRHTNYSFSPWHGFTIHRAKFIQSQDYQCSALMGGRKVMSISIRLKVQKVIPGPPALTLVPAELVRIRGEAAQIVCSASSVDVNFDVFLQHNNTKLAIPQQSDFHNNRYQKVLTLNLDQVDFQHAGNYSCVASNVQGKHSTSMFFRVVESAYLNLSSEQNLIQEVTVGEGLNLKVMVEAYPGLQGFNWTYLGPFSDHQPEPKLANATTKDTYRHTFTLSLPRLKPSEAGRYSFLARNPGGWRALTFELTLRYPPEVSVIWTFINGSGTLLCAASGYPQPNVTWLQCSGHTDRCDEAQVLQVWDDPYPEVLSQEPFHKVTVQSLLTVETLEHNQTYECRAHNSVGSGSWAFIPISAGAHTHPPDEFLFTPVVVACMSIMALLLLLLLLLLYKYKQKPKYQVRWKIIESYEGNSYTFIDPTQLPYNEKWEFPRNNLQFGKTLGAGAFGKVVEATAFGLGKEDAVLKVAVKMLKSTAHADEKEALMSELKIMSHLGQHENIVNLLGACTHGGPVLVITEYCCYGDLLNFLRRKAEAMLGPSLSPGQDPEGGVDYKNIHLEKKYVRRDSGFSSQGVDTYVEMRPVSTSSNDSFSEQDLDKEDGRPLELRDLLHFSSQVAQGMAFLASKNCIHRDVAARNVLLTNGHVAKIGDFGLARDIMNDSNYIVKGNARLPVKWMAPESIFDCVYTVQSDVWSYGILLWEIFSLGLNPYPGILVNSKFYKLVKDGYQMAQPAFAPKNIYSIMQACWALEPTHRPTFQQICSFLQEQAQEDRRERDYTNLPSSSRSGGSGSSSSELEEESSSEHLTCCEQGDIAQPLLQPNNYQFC

[19] = biological target: Macrophage colony-stimulating factor 1 receptor (Homo sapiens) (UniProt P07333); conditions: at 1 µM
[20] = biological target: Tyrosine-protein kinase Fyn (Homo sapiens) (UniProt P06241); conditions: at 0.1 µM
Tyrosine-protein kinase Fyn (Homo sapiens), sequence (P06241 2-537 limits assumed): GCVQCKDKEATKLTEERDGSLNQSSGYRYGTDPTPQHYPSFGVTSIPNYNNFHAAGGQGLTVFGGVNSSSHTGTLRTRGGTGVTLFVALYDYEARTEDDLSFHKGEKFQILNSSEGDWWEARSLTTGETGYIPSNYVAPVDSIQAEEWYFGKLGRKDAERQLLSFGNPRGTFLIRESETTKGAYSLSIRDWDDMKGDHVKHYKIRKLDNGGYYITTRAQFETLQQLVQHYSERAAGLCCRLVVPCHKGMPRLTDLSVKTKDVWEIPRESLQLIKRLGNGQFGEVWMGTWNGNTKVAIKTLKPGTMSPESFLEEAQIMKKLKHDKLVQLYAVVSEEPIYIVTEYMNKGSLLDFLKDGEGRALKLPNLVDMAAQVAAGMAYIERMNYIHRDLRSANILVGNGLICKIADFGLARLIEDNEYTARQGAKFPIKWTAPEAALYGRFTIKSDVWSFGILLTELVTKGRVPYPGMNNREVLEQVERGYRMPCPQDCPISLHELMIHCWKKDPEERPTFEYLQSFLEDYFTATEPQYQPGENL

SMILES	inhibition [1] [%]	inhibition [2] [%]	inhibition [3] [%]	inhibition [4] [%]	inhibition [5] [%]	inhibition [6] [%]	inhibition [7] [%]	inhibition [8] [%]	inhibition [9] [%]	inhibition [10] [%]	inhibition [11] [%]	inhibition [12] [%]	inhibition [13] [%]	inhibition [14] [%]	inhibition [15] [%]	inhibition [16] [%]	inhibition [17] [%]	inhibition [18] [%]	inhibition [19] [%]	inhibition [20] [%]
CCn1c(-c2nonc2N)nc2c(C#CC(C)(C)O)nc(OC[C@H](N)c3ccccc3)cc21	37.9	2.39	2.81	2.31	4.1	-0.95	1.56	1.87	3.72	6.95	3.62	3.81	7.68	7.61	1.02	16.6	62.6	3.84	5.51	2.39
CC1=C(C(=O)Nc2cc(Cl)c3[nH]ncc3c2)C(c2ccc(C(F)(F)F)cc2)CC(=O)N1 (stereo not given)	5.11	2.99	3.61	4.1	4.83	2.7	2.6	4.35	3.32	5.83	8.4	4.17	4.12	5.88	1.66	-0.3	-1.34	5.21	1.8	0.13
CS(=O)(=O)CCNCc1ccc(-c2ccc3ncnc(Nc4ccc(OCc5ccccc5)c(C(F)(F)F)c4)c3c2)o1	5.28	1.71	1.9	4.27	5.33	0.91	-0.61	2.28	4.17	7.54	7.1	3.58	1.98	9.3	-2.7	1.59	1.31	-3.68	1.56	1.63
